Results published in PubChem BioAssay AID1159580 (chemical genetic matrix, 2015).
Where “and” joins values, the source holds several entries; their conditions need not be identical. Equal values may be shown once. The whole screen tested about 5,500 compounds, of which about 2,000 (36%) were called active. About 18% were inconclusive and are not listed. Rule as the data show it: active = normalized growth mostly below about 0.91 (no sharp cut-off); inconclusive = no clear call, values can overlap the other calls; inactive = mostly above about 0.92. The list shows a part of the results.

Assay: chemical genetic growth profiling, strain panel (AID 1159580);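 also: tested at 20 µM; growth read once vehicle control cultures reached saturation at 30 °C; 1 = growth at the plate median or of vehicle wells; lower values mean less growth of the strain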
Settings: S. cerevisiae deletion strains, growth OD

Measured: normalized growth

CC[C@H]1OC(=O)[C@H](C)[C@@H](O[C@H]2C[C@@](C)(OC)[C@@H](O)[C@H](C)O2)[C@H](C)[C@@H](O[C@@H]2O[C@H](C)C[C@H](N(C)C)[C@H]2O)[C@](C)(O)C[C@@H](C)/C(=N/OCOCCOC)[C@H](C)[C@@H](O)[C@]1(C)O
inactive: locus YAL021C, strain ccr4, active compounds read low 1.03 | locus YAL026C, strain drs2, active compounds read low 1.02 | locus YAL030W, strain snc1, active compounds read low 0.998 | locus YBL061C, strain skt5, active compounds read low 1.01 | locus YBR009C, strain hhf1, active compounds read low 0.998 | locus YBR021W, strain FUR4, active compounds read low 1.02 | locus YBR023C, strain chs3, active compounds read low 1.01 | locus YBR171W, strain sec66, active compounds read low 1.03 | locus YBR229C, strain ROT2, active compounds read low 1.01 | locus YBR231C, strain swc5, active compounds read low 1.01 | locus YBR279W, strain paf1, active compounds read low 1 | locus YCL011C, strain gbp2, active compounds read low 1.01 | locus YCL016C, strain dcc1, active compounds read low 1 | locus YCL029C, strain bik1, active compounds read low 0.988 | locus YCL069W, strain vba3, active compounds read low 1.02 | locus YCR088W, strain abp1, active compounds read low 1.01 | locus YDL005C, strain med2, active compounds read low 1.01 | locus YDL035C, strain GPR1, active compounds read low 1.01 | locus YDL040C, strain nat1, active compounds read low 1.01 | locus YDL074C, strain BRE1, active compounds read low 0.975 | locus YDL101C, strain DUN1, active compounds read low 0.991 | locus YDL134C, strain PPH21, active compounds read low 1.01 | locus YDL185W, strain tfp1, active compounds read low 1 | locus YDL192W, strain arf1, active compounds read low 1.01 | locus YDR001C, strain nth1, active compounds read low 1.01 | locus YDR069C, strain doa4, active compounds read low 1.03 | locus YDR101C, strain arx1, active compounds read low 0.994 | locus YDR137W, strain rgp1, active compounds read low 0.969 | locus YDR159W, strain sac3, active compounds read low 0.996 | locus YDR162C, strain NBP2, active compounds read low 1.01 | locus YDR195W, strain ref2 0.994 | locus YDR297W, strain sur2, active compounds read low 1.02 | locus YDR318W, strain mcm21, active compounds read low 0.995 | locus YDR334W, strain swr1, active compounds read low 1.01 | locus YDR335W, strain msn5, active compounds read low 1.01 | locus YDR388W, active compounds read low 0.999 | locus YDR392W, strain spt3, active compounds read low 0.949 | locus YDR502C, strain sam2, active compounds read low 1.01 | locus YEL003W, strain gim4, active compounds read low 1.02 | locus YEL037C, strain rad23, active compounds read low 1.02 | locus YEL061C, strain CIN8 (second series), active compounds read low 1 | locus YEL061C, strain CIN8, active compounds read low 1 | locus YER015W, strain faa2, active compounds read low 1.01 | locus YER016W, strain bim1, active compounds read low 0.995 | locus YER110C, active compounds read low 1 | locus YER111C, strain swi4, active compounds read low 1.01 | locus YER155C, strain BEM2 (second series), active compounds read low 0.897 | locus YER155C, strain BEM2, active compounds read low 1 | locus YER167W, strain BCK2, active compounds read low 1 | locus YFR010W, strain ubp6, active compounds read low 1.02 | locus YGL078C, strain dbp3, active compounds read low 1 | locus YGL086W, strain mad1, active compounds read low 1 | locus YGL167C, strain pmr1, active compounds read low 1 | locus YGL173C, strain kem1, active compounds read low 1.02 | locus YGL227W, strain vid30, active compounds read low 1.03 | locus YGL240W, strain doc1, active compounds read low 1.02 | locus YGL248W, strain PDE1, active compounds read low 0.993 | locus YGL253W, strain hxk2, active compounds read low 1.01 | locus YGR135W, strain pre9, active compounds read low 1.04 | locus YGR229C, strain SMI1, active compounds read low 1.01 | locus YHR013C, strain ard1, active compounds read low 0.983 | locus YHR027C, strain rpn1, active compounds read low 0.999 | locus YHR030C, strain SLT2, active compounds read low 1.01 and 0.997 | locus YHR079C, strain IRE1 (second series), active compounds read low 0.98 | locus YHR079C, strain IRE1, active compounds read low 0.985 | locus YHR094C, strain hxt1, active compounds read low 0.987 | locus YHR129C, strain ARP1, active compounds read low 1.01 | locus YHR142W, strain chs7, active compounds read low 1.02 | locus YHR200W, strain rpn10, active compounds read low 1.01 | locus YIL066C, strain RNR3, active compounds read low 0.983 | locus YIL073C, strain SPO22, active compounds read low 1.07 | locus YIL125W, strain kgd1, active compounds read low 1 | locus YIR030C, strain dcg1, active compounds read low 0.997 | locus YJL092W, strain hpr5, active compounds read low 1.01 | locus YJL095W, strain BCK1 (second series), active compounds read low 1.01 | locus YJL095W, strain BCK1, active compounds read low 0.97 and 0.99 | locus YJL115W, strain asf1, active compounds read low 1.04 | locus YJL129C, strain trk1, active compounds read low 1.02 | locus YJL134W, strain LCB3, active compounds read low 1 | locus YJL154C, strain vps35, active compounds read low 1.01 | locus YJL164C, strain tpk1, active compounds read low 1.01 | locus YJL166W, strain qcr8, active compounds read low 1.01 | locus YJL168C, strain set2, active compounds read low 0.992 | locus YJL187C, strain SWE1 (second series), active compounds read low 0.97 | locus YJL187C, strain SWE1, active compounds read low 1.02 | locus YJR043C, strain POL32, active compounds read low 1.01 | locus YJR066W, strain TOR1, active compounds read low 0.977
